Among all 69,000 compounds or so, about 8,600 (12%) showed an effect of 50% or more. For the sample, strong results were picked, then their nearest neighbours and some compounds at random.
Test system: Plasmodium berghei
Assay: Screen against P. berghei liver stage (PbLuc), transformed with Luciferase, at 10uM
Assay type: functional, HepG2
Details: tested at 10 uM

| SMILES | INHIBITION [%] |
| --- | --- |
| O=C(c1cscn1)N1CC[C@H]2C[C@@H](c3ccncn3)O[C@@H]2C1 | 43.9 |
| c1ccc(C2CN(C3CC3)CC3(CCN(Cc4ncc[nH]4)CC3)C2)cc1 (centres undefined) | 53.3 |
| Cc1cnn(CC(C)NCc2nc(-c3ccccn3)no2)c1 (centres undefined) | 56.1 |
| COc1cccc(CNCc2cccnc2-n2cccn2)c1OC | 16.2 |
| COc1ccc(CN(C)C(=O)Cc2c(C)nn(C)c2C)cc1F | 73.6 |
| CC(=O)Nc1cccc(Cn2nc(C)nc2C)c1 | 39.7 |
| COCCN1CCC1c1cc(N)nc(C)n1 (centres undefined) | 26.7 |
| CC1CCCN(Cc2coc(-c3cccc(F)c3)n2)C1 (centres undefined) | 18.6 |
| CCOc1ncnc2c1CCN(S(=O)(=O)c1ccccc1)CC2 | 41.2 |
| O=C(CCc1cc(F)ccc1F)NS(=O)(=O)c1ccc2c(c1)OCCO2 | 42 |
| NC(=O)c1sc2ccccc2c1C1CCN(S(=O)(=O)N2CCOCC2)C1 (centres undefined) | -24.4 |
| O=C(NCCCO)c1cnc(-c2ccccc2)nc1O | 48.5 |
| CC(C)CSCCCNC(=O)C1CCOCC1 | 6.54 |
| CCn1c(C)nnc1SCCNC(=O)c1cnc(C(C)(C)C)nc1O | 23.6 |
| Fc1ccc(Oc2nccnc2C2CCN(C3CCOCC3)CC2)cc1 | 38.7 |
| CC(C(=O)NC1CCN(C)CC1)n1nc(C(F)(F)F)c(Cl)c1C1CC1 (centres undefined) | 82.4 |
| CC1CN(C(=O)c2ccc(=O)n(C)c2)c2ccccc2NC1=O (centres undefined) | -12.2 |
| CCc1cc2cc(OC)c(OC)cc2nc1SCCN1CCCCC1 | 43.4 |
| CN1CC(=O)N(c2ccsc2)CC12CCN(C(=O)c1ccccc1)C2 (centres undefined) | 45.5 |
| O=C(c1ccccc1F)N1C[C@H]2CCC[C@@]2(COCc2ccncc2)C1 | 15.4 |
| Fc1ccc(N2CCOC3(COCCN(c4ncccn4)C3)C2)cc1 (centres undefined) | 61.1 |
| CC(C)[C@@H]1CN(Cc2ccsc2)C[C@H]1NS(=O)(=O)N(C)C | 50.1 |

| SMILES | INHIBITION [%] |
| --- | --- |
| CCNC(=O)N1CCC(c2ccccc2)C1 (centres undefined) | -31 |
| Cc1ccc(S(=O)(=O)NC(=O)C2(c3ccc(F)cc3)CCC2)c(C)c1 | 20 |
| CSc1ccc(C(CNC(C)=O)N2CCc3sccc3C2)cc1 (centres undefined) | 34.9 |
| O=C(Cc1csc(-c2ccccn2)n1)NCCCN1CCCCCC1=O | 9.76 |
| Cc1cc(C)n(CC2CCCN2C(=O)c2ccnc(N(C)C)c2)n1 (centres undefined) | 3.73 |
| C1CCC(CNC2CCCN(Cc3noc(C4CC4)n3)C2)CC1 (centres undefined) | 31.6 |
| Cc1ccc(C(=O)NC2CCN(S(C)(=O)=O)CC2)c(=O)[nH]1 | 47.7 |
| CC(C)COc1cncc(N2CCCN(CC(F)(F)F)CC2)n1 | -1.04 |
| Cn1ncc2c1C(COCC1CC1)CN(C(=O)c1ccoc1)C2 (centres undefined) | 25.6 |
| Cc1nccn1C1CCCN(C(=O)c2ccc(N(C)C)nn2)C1 (centres undefined) | -22.9 |
| COc1ccc(C(=O)NC2CC2)c(OC2CCN(C(C)CO)CC2)c1 (centres undefined) | 76.6 |
| c1cnnc(N2CCCC2CNc2ncnc3ccccc23)c1 (centres undefined) | 64.7 |
| CCC=C(C)C(=O)N1CSCC1C(=O)NC1=NCCS1 (centres undefined) | 7.58 |
| COc1ncc(-c2ccc(O)cc2)c(OC)n1 | 27.6 |
| COc1cc(C(=O)O)cc(I)c1OCC(=O)NCCc1ccccc1 | 25.5 |
| CCOC(=O)C1(Cc2cccc(OC)c2)CCN(Cc2ccon2)CC1 | 55.7 |
| Cc1ccsc1C(=O)N1CCCn2c(nc(CN(C)C)cc2=O)C1 | -10.3 |
| COc1ccc(C(=O)N2C[C@@H](O)[C@H](NCc3ncccc3C)C2)cc1 | 31.45 |
| O=C(O)C(c1ccc(O)cc1)N1CCC(N2CCSCC2)CC1 (centres undefined) | 18.6 |
| COc1ccc(C2=Nn3c(CCN)nnc3-c3ccccc3C2)cc1 | 21.7 |
| Cc1nc(CN2CCC(c3ccnn3CCO)CC2)oc1C | -12.2 |
| CN(CC(C)(CO)CO)C(=O)Nc1cc(F)cc(Cl)c1 | -35.9 |

| SMILES | INHIBITION [%] |
| --- | --- |
| O=c1cc(C2CCNCC2)nc(CCCc2ccccc2)[nH]1 | 22.7 |
| Cc1cc(N2CCCC3(CN(C)C(=O)O3)C2)c2cc3c(cc2n1)OCO3 (centres undefined) | 28.6 |
| Cn1cc(CN2CCCC3(COCCN(Cc4c[nH]nn4)C3)C2)cn1 (centres undefined) | -6.23 |
| c1cc(C2CCN(c3cncnc3)CC2)ccn1 | 39.6 |
| CCc1nc(C2CCCN2C(=O)c2csc(NC(C)=O)n2)no1 (centres undefined) | -17 |
| COc1cccc2ccn(CC(=O)NCCC(C)C)c12 | 9.04 |
| CC(=O)N(C)Cc1ccccc1NC(=O)N(C)CCc1cccs1 | 52.3 |
| Cc1nc2ccccn2c1CC(=O)N[C@@H]1CCC[C@@H](N2CCCC2)[C@@H]1O | -29.8 |
| CC(=O)N1CCC(c2cc3c(ncn3C)c(-c3cnn(C)c3)n2)CC1 | 33.4 |
| CC(C)n1nccc1NC(=O)CN1CCc2sccc2C1 | 49.3 |
| CC(C)N1[C@H](Cn2cncn2)C[C@@H]2CN(c3ncccn3)CC[C@@H]21 | 20.1 |
| CN(C)S(=O)(=O)N1C[C@H]2CC[C@@H](C1)N(Cc1ccc(F)c(F)c1)C2 | 0.825 |
| CCc1cccc(N2CCC(NC(=O)CCNC(N)=O)CC2)c1 | 5.03 |
| COc1nc2c(cc1C(=O)NC(C)Cc1cnccn1)CCC2 (centres undefined) | -40.5 |
| Cc1csc(C2CCCCN2C(=O)c2cc(C(C)C)[nH]n2)n1 (centres undefined) | 70.8 |
| COCC(=O)N1CCC(c2cc(N(C)C)cc(C)n2)CC1 | 44.3 |
| Cc1nc(C)c(C(=O)N2CCCC(C(=O)c3nccn3C)C2)s1 (centres undefined) | 36.6 |
| COCCCNC(=O)Cc1cc(-c2ccc3c(c2)OCO3)on1 | 65.7 |
| CCC(CC)CN1CCN(CC(=O)Nc2ccc3nsnc3c2)CC1 | 8.99 |
| Fc1ccccc1CN1CCC[C@@H](Cn2nnc(-c3cccs3)n2)C1 | 22.62 |
| CC(=O)NCC(=O)N1CCc2c(CN(C)C)nn(C(C)C)c2C1 | 34.9 |
| CCOC(=O)N1CCN(C(=O)c2cc(-c3ccc(C)cc3)on2)CC1 | 23.4 |

| SMILES | INHIBITION [%] |
| --- | --- |
| CS(=O)(=O)NCC1CCCN(C(=O)COCC2CC2)C1 (centres undefined) | 48.1 |
| COCCCC1CCCN(C(=O)CCc2csc(N)n2)C1 (centres undefined) | 35.8 |
| CC(C)(CO)Nc1c(NCc2ccncc2)c(=O)c1=O | 32.8 |
| Cc1ccccc1CC(C)NCc1c(C)nn(C)c1N1CCOCC1 (centres undefined) | 13.5 |
| Cc1nc(CN2C(=O)CCC23CCN(Cc2ccco2)CC3)cs1 | 3.17 |
| Cc1nc(CN2CCCC(NCc3csc(C(C)(C)C)n3)C2)no1 (centres undefined) | 22.3 |
| Cc1ccc(-c2nc(CCNCc3ccncc3)co2)cc1 | 49.6 |
| COCc1n[nH]c2c1CN(Cc1ccccn1)C2 | 47.5 |
| COCCn1cc(CCC(=O)Nc2c(C)nn(C)c2C)c2ccccc21 | 39.4 |
| Cn1cc(C(=O)N2CC[C@@H]3[C@@H]2CCN3Cc2cccc(F)c2)cn1 | 43.2 |
| COCCN(Cc1ccco1)Cc1nc(-c2ccccc2)no1 | -10.1 |
| CC(=O)N1CC[C@@]2(C(=O)Nc3ccccc3)CCN(S(C)(=O)=O)CC[C@@H]12 | 41.2 |
| Cc1cccc(CN2CCc3c(COCC(=O)N(C)C)nn(C)c3C2)n1 | 76.2 |
| CSC1(CNc2ncc(Br)cn2)CCOCC1 | 45.7 |
| O=C(c1ccccn1)N1CC[C@H]2[C@H]1CCN2S(=O)(=O)C1CC1 | -60.2 |
| COc1ccsc1C(=O)NC1CCN(c2cccc(F)c2)CC1 | 84.1 |
| COC(=O)c1cnn(-c2cc(Oc3cccc(C)c3)ncn2)c1N | 72 |
| COc1ccc(CCCNCc2c(C)nn(C)c2N(C)C)cc1OC | 45.7 |
| CC(=O)N(Cc1ccc(NCc2cnn(C(C)(C)C)c2)cc1)C(C)C | 38.5 |
| O=C(COc1ccccc1Cl)N1CCCC(n2ccnc2)C1 (centres undefined) | 19.5 |
| CSc1ccc(NS(=O)(=O)c2cnn(C)c2)cn1 | 1.81 |
| CN1N=C(C(=O)N(Cc2ccco2)C2CC2)CCC1=O | 19 |

| SMILES | INHIBITION [%] |
| --- | --- |
| c1cnnc(N2CCCC2CNCc2nc(-c3ccsc3)no2)c1 (centres undefined) | 27.9 |
| Cc1[nH]ncc1CCCNC(=O)N1CCOC(C)C1 (centres undefined) | -1.95 |
| CCOc1ccc(CNC(=O)N(C)CC(C)(C)O)cc1C | 62.8 |
| Cc1cccc(CSc2nnc(C)n2CC(N)=O)c1 | 57.7 |
| Cc1cc(C)n(CC2CCCCN2C(=O)c2ccc3c(c2)COC3)n1 (centres undefined) | 56.4 |
| O=C1O[C@@H]2CN(C3CCOCC3)C[C@@H]2N1CCCc1ccc(F)cc1 | 33 |
| O=C(c1ccco1)N1CC[C@H]2[C@H]1CC(=O)N2c1cccnc1 | -5.89 |
| c1cc(CN2C[C@H](OCC3CCOCC3)[C@H]3COC[C@H]32)cs1 | 9.65 |
| Cn1cc(C(=O)OCC(N)=O)c(-c2ccc(F)cc2F)n1 | 58.6 |
| COCCn1ccc(NC(=O)CNC(=O)CC(C)(C)C)n1 | 34.9 |
| CC(Sc1nnnn1C1CCOCC1)C(=O)NC1CCCCC1 (centres undefined) | 3.47 |
| Cc1c(C(C)NC2CSCCSC2)cnn1-c1ccc(F)cc1F (centres undefined) | 43.7 |
| CC(=O)N1CCN(C(=O)c2[nH]nnc2Nc2ccccc2F)CC1 | -1.45 |
| Cc1nc(CN2CCCN(c3nccs3)CC2)no1 | -63.3 |
| CNCc1cn(C2CCN(CCC(C)c3ccccc3)CC2)nn1 (centres undefined) | 3.06 |
| Cc1cnn(CC2CCCCN2C(=O)c2ccc3[nH]cnc3c2)c1 (centres undefined) | 5.7 |
| CC(C)N1CCC(Nc2ccn(Cc3ccccn3)n2)C1=O (centres undefined) | 38.7 |
| Cc1cccc(-n2cnc(Cl)c2C(=O)O)c1 | 8.08 |
| O=C(CCCN1CCCCC1)N1CCC(c2nnc[nH]2)CC1 | -7.53 |
| CN(C)c1nc2c(c(N3CCCC3)n1)CCN(C(=O)c1ccc[nH]1)CC2 | 34.5 |
| CN1C(=O)[C@@H]2CC[C@H]1CN(C(=O)c1csc(Cc3ccccc3)n1)C2 | 35.3 |
